The record followed here is PubChem BioAssay (NCATS).

Active and inactive are the calls of the source. How the calls were made is not given here.
Potency means the concentration at half of the fitted maximal effect.

The nature of the assay: Immunotoxin (HA22) sensitization/mitigation study. Vehicle arm (PBS) (AID 1159510). The following applies: cancer cells viability with PBS vehicle (HA22 study); series mostly up to 46.1 µM.
As to `CN[C@@H](C)C(=O)N[C@H]1CCCC[C@H]2CC[C@@H](C(=O)N[C@@H](c3ccccc3)c3cn(CCCCc4ccc(CCCCn5cc([C@@H](NC(=O)[C@@H]6CC[C@@H]7CCCC[C@H](NC(=O)[C@H](C)NC)C(=O)N76)c6ccccc6)nn5)cc4)nn3)N2C1=O`, the Potency result is “inactive”. Under `Cc1nn(Cc2ccccc2Cl)c(C)c1CN(C)CC(O)COc1ccc(Cl)cc1` (centres undefined) stands 26.4 µM (active); under `COc1cc2nccc(Oc3ccc(NC(=O)Nc4cc(C)on4)c(Cl)c3)c2cc1OC`, 18.7 µM (active). In the case of `CC(C)OC(=O)C1=CN(C(=O)c2ccc(F)c(F)c2)CC(C)(C)c2c1[nH]c1ccccc21`, the Potency is 2.96 µM (active). Turning to `O=C(O)c1ccc(-c2c[nH]c3ccc(-c4ccccc4)cc23)cc1C1CCCC1`, the Potency result is “inactive”. On to `COc1cc2c(Oc3ccc4[nH]c(C)cc4c3F)ncnc2cc1OCCCN1CCCC1`, for which the Potency is 13.2 µM (active). Under `COc1cc2nccc(Oc3ccc(NC(=O)C4(C(=O)Nc5ccc(F)cc5)CC4)cc3)c2cc1OC` stands 20.9 µM (active).

Take `CN(C)CCCNC(=O)c1ccc(-c2cc(O)c3ncccc3c2)cc1`: the Potency is 16.6 µM (active). With `C[C@]12CC[C@H](O)CC1=CC[C@@H]1[C@H]2CC[C@]2(C)C(c3cccnc3)=CC[C@H]12` the figure was 1.87 µM (active); with `CC1(C)CCC(c2ccc(Cl)cc2)=C(CN2CCN(c3ccc(C(=O)NS(=O)(=O)c4ccc(N[C@H](CCN5CCOCC5)CSc5ccccc5)c(S(=O)(=O)C(F)(F)F)c4)cc3)CC2)C1`, 0.332 µM (active); with `CCN(CC)CCCCNc1nc2cc(Cl)c(Cl)cc2nc1-c1ccc(-c2cccs2)s1`, 18.7 µM (active).

`Clc1ccc2ncc(-c3cccc(NC4CNC4)n3)n2c1`: the Potency is 20.9 µM (active).

On to `NC(CO)(CO)CCc1ccc(Sc2cccc(OCc3ccccc3)c2)cc1Cl`, for which the Potency was 23.5 µM (active). Under `CCCn1c(=O)c2[nH]c(C34CC5CC3C[C@@H](C5)C4)nc2n(CCC)c1=O` stands 16.6 µM (active); under `CC[C@H](Nc1ncnc2nc[nH]c12)c1nc2cccc(F)c2c(=O)n1-c1ccccc1`, 20.9 µM (active); under `CCOC(CN1C(=O)[C@](CC(=O)Nc2ccc(C)cc2)(NC(=O)Nc2ccc(C)cc2)c2ccccc21)OCC`, 23.5 µM (active).

In the case of `CN(C)C1CCN(C(=O)c2ccc(NC(=O)Nc3nc(N4CCOCC4)nc(N4CCOCC4)n3)cc2)CC1`, the Potency is 0.166 µM (active). With `CCC(=C(c1ccccc1)c1ccc(OCCN(C)C)cc1)c1ccccc1` the figure was 23.5 µM (active); with `C/C(=C\C(=O)Nc1ccccc1C(=O)O)c1ccc2ccccc2c1`, 16.6 µM (active); with `CC[C@@H]1C(=O)N(C)c2cnc(Nc3ccc(C(=O)NC4CCN(C)CC4)cc3OC)nc2N1C1CCCC1`, 0.0066 µM (active).

On to `O=C(c1ccc(Nc2nccc(-c3cc4ccccc4s3)n2)cc1)N1CCC(N2CCCC2)CC1`, for which the Potency was 16.6 µM (active). Under `CNC1CCN(C(Cc2cccc(-c3ccncc3)c2)C(=O)c2sc3c(F)ccc(F)c3c2Cl)CC1` (centres undefined) stands 20.9 µM (active); under `N#Cc1ccc(COC[C@H]2O[C@@H](n3c(NCc4ccc(Cl)c(Cl)c4)nc4c(N)ncnc43)[C@@H](O)[C@@H]2O)cc1`, 23.5 µM (active). Under `COc1cc(C)c(Sc2cnc(NC(=O)c3ccc(CNC(C)C(C)(C)C)cc3)s2)cc1C(=O)N1CCN(C(C)=O)CC1` (centres undefined) stands 14.8 µM (active); under `CN(C)c1ccc(Nc2nc(N)n(C(=O)c3c(F)cccc3F)n2)cc1`, 20.9 µM (active). With `CCn1c(-c2nonc2N)nc2c(C#CC(C)(C)O)ncc(OC[C@H]3CCCNC3)c21` the figure was 10.5 µM (active); with `CN(C)Cc1ccc(-c2nc3cccc4c3n2CCNC4=O)cc1`, 23.5 µM (active). As for `Nc1nccc(Oc2ccc(NC(=O)c3c[nH]cc(-c4ccc(F)cc4)c3=O)cc2F)c1Cl`, the Potency was 23.5 µM (active).

With `COc1ccccc1[C@H](c1cccc2ccccc12)[C@@](C)(C#N)C(=O)N1CCC(c2cccc(C(F)(F)F)c2)CC1`, the Potency entry is “inactive”.

Regarding `CCCCOCCOc1nc(-c2ccc(C(=O)O)c(F)c2)sc1C`, the Potency is 0.0017 µM [activator] (active). Under `CC(O)=C(C#N)C(=O)Nc1ccc(C(F)(F)F)cc1` stands 16.6 µM (active); under `O=C(Nc1cccc(Cl)c1)Nc1ncc(CCNc2ncnc3ccsc23)s1`, 29.6 µM (active). With `N#CC[C@H](C1CCCC1)n1cc(-c2ncnc3[nH]ccc23)cn1` the figure was 23.5 µM (active). Consider `CC(C)(C)c1cc(C(C)(C)C)c(NC(=O)c2c[nH]c3ccccc3c2=O)cc1O`, for which the Potency is 16.6 µM (active).
